Tested on: Plasmodium falciparum Sir2 (PF13_0152, Sir2A)
Experiment: Plasmodium falciparum Sir2A binding compounds – biochemical, small-molecule microarray, 635 nm fluorescence, primary screen (AID 1098);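 note: score merges spot fluorescence intensity with its signal-to-noise ratio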
Settings: fluorescence 635 nm, higher = more signal
In the case of `CCc1cc2c(nc1CC)CCN(CCC(C)=NOC[C@@H](O)COCc1ccco1)C2`, the composite z-score is reported as 1.54. With `CCN1C(=O)[C@H]2[C@H]3[C@H](O)[C@H](O)CC(=NOC(C)CN4CCCCc5nc(C)c(C)cc54)[C@@H]3CC[C@H]2C1=O` (some centres not stated) the composite z-score was 0.438. For `COCCOC(=O)N1C(=O)[C@@]2(c3cc(C#CC4(O)CCCCCC4)ccc31)[C@H](c1ccc(OCCO)cc1)N1[C@H](c3ccccc3)[C@H](c3ccccc3)OC(=O)[C@H]1[C@@H]2C(=O)NC[C@H](O)c1ccccc1`, the composite z-score was 0.933. `CC1CC/C=C\[C@H]2OC34C=CCN(C(C)C)C(=O)[C@H]3N(CCCO)C(=O)[C@@H]4C2C(=O)O1` (some centres not stated) gave a composite z-score of 1.29. For `CCCNC(=O)OC[C@H]1O[C@H](CCON=CC[C@@H]2C=C[C@H](OC(C)=O)[C@@H](COC(C)=O)O2)C=C[C@@H]1Oc1ccc(OC)cc1`, the composite z-score was 0.46. `Cc1ccc(S[C@]2(C(=O)O)CC(=O)N(Cc3ccccc3)[C@@H]2c2ccc(CO)cc2I)cc1` gave a composite z-score of 1.17. `CC(=O)C[C@H](O)[C@@H](NC(=O)OC(C)(C)C)C(C)C` gave a composite z-score of -0.276. With `COC(=O)C1=CCC(c2cccc(Cl)c2)O1` (configuration not stated) the composite z-score was 1.15. `COCCCNC(=O)[C@@]1(CCS(=O)(=O)c2ccccc2)N=C(c2ccc(OCCCO)cc2)O[C@H]1c1ccccc1` gave a composite z-score of 1.69. Work on `O=C(NN=C1C[C@@H](O)[C@@H](O)[C@@H]2[C@@H]3C(=O)N(c4cccc(Oc5ccccc5)c4)C(=O)[C@@H]3CC[C@@H]12)OCc1ccccc1` yielded a composite z-score of 0.0165. In the case of `CCOC(=O)NN=C1C[C@@H](O)[C@@H](O)[C@@H]2[C@@H]3C(=O)N(C[C@@H]4CCCO4)C(=O)[C@@H]3CC[C@@H]12`, the composite z-score is reported as 0.419. Work on `COC(=O)c1c(CC[C@@H](CO)NC(=O)N[C@H](Cc2ccccc2)Cn2cc(-c3ccccc3N)nn2)oc(C(C)=O)c1C(=O)OC` yielded a composite z-score of 0.326. `CC(CCN1CCc2nc(-c3ccccc3)c(-c3ccccc3)cc2C1)=NOC(C)CN1CCCCc2nc(C)c(C)cc21` (configuration not stated) gave a composite z-score of 0.646. Work on `CCCNC(=O)[C@@H]1c2ccccc2C(=O)N(Cc2ccccc2Cl)[C@H]1c1ccc(CO)cc1` yielded a composite z-score of 1.67. For `COc1ccc(O[C@H]2C=C[C@@H](c3ccccc3)O[C@@H]2COC(=O)CCC(C)=NOCC[C@@H]2C=C[C@H](OC(C)=O)[C@@H](COC(C)=O)O2)cc1`, the composite z-score was 0.868. In the case of `CC(C)OC(=O)C=C1C[C@@H](c2ccc(C#N)cc2)O[C@@H](c2ccc(C#N)cc2)O1`, the composite z-score is reported as 1.07. With `CCCC=C(CCC)[C@@H](NC(=O)c1ccc(-c2ccccc2)cc1)c1ccc(C(=O)OC)cc1` the composite z-score was 0.407. For `CCCC[C@@H](O)C1=C(C)C[C@H]2C(=O)N(Cc3ccccc3)C(=O)[C@H]2[C@H]1CO`, the composite z-score was 0.222. For `COCCNC(=O)OCC1CCCC2(CC(OC(=O)NCCc3ccc(F)cc3)CC(CCC(=O)N[C@@H](C)C(=O)OC)O2)O1` (some centres not stated), the composite z-score was 1.16. For `C[N+](C)(C)CCCCCCNC(=O)[C@@H]1C[C@@H]2C(=O)N3CCC[C@H]3C(=O)N2[C@@H]1c1cccc(OCCO)c1`, the composite z-score was 1.26. `CC(C)C[C@@H]1NC(=O)[C@H]2C[C@@H](C(=O)O)[C@@H](c3ccc(O)cc3)N2C1=O` gave a composite z-score of 1.08. For `O=C1O[C@@H](c2ccccc2)[C@@H](c2ccccc2)N2[C@@H](c3ccccc3OCCO)[C@]3(C(=O)Nc4ccc(C#CCCO)cc43)[C@@H](C(=O)O)[C@H]12`, the composite z-score was 1.58. Work on `CO[C@H]1COC(=O)[C@H](C)COC(=O)CC=C[C@@H](C)[C@H](OC)COC(=O)CC=C[C@@H]1C` yielded a composite z-score of 0.864. `C=CCC(OC(C)=O)[C@@H]1[C@@H](N(Cc2cc3ccccc3o2)C(=O)Cc2ccc(F)cc2)c2cc(OCCCO)ccc2N1C(=O)Cc1ccc(OC)cc1` (some centres not stated) showed a composite z-score of -0.144. Work on `CO[C@@H]1COC(=O)[C@H](C)NC(=O)[C@@H](C)COC(=O)CCC[C@H]1C` yielded a composite z-score of 0.957. In the case of `CC(C)(C)OC(=O)CC[C@]1(C(N)=O)COC(c2ccc(OCCCO)cc2)=N1`, the composite z-score is reported as 0.755.

Tested on: not listed separately
Experiment: probe aDKK1 binding to arrayed compounds – biochemical, biotinylated probe, 635/667 nm fluorescence, primary screen (AID 1099);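 note: score merges 667nm spot fluorescence with signal to noise across triplicate slides; reference of the scale not given here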
Settings: small-molecule microarray, higher = more signal
Compound `CCOC(=O)[C@H](Cc1ccccc1)NC(=O)CCC1CC(OC(=O)NCc2ccc3c(c2)OCO3)CC2(CCCC(COC(=O)NCc3cccc(C(F)(F)F)c3)O2)O1` (some centres not stated) has a composite z-score of 0.113. `CC(=O)OC[C@H]1O[C@@H](ON=C[C@@H](C)[C@H](OCc2ccccc2)C(C)C)[C@H](OC(C)=O)[C@@H](OC(C)=O)[C@@H]1OC(C)=O` gave a composite z-score of 0.129. Compound `O=C1[C@H]2[C@H]3[C@H](O)[C@H](O)CC(=NOCc4ccccc4)[C@H]3CC[C@H]2C(=O)N1C[C@@H]1CCCO1` has a composite z-score of 0.114. With `CO[C@@H]1COC(=O)[C@@H]2CCCN2C(=O)[C@@H](C)COC(=O)[C@H](COCc2ccccc2)NC(=O)CC=C[C@H]1C` the composite z-score was -0.559. With `C=C(/C(=C/C[C@H](OC(C)=O)c1ccc(OCCO)cc1)c1cnc2ccccc2c1)C(C)C` the composite z-score was -0.523. For `COC(=O)CC=C[C@@H](C)[C@H](OC)c1ccccc1Br`, the composite z-score was -0.133. For `COc1ccccc1CN1C(=O)c2ccccc2[C@@H](C(=O)NCC(F)(F)F)[C@@H]1c1ccc(CO)cc1`, the composite z-score was -0.139. With `O=C1[C@H]2[C@H]3[C@H](O)[C@H](O)CC(=NO[C@@H]4O[C@H](CO)[C@@H](O)[C@H](O)[C@H]4O)[C@H]3CC[C@H]2C(=O)N1C1CCCCC1` the composite z-score was 0.0533. In the case of `CC(C)=CCCC(C)=CCON=C1C[C@@H](O)[C@@H](O)[C@@H]2[C@@H]3C(=O)N(C[C@@H]4CCCO4)C(=O)[C@@H]3CC[C@@H]12`, the composite z-score is reported as -0.364. For `C=CC[C@@H]1C=C[C@H](ON=C2c3cc(OC)ccc3O[C@H](c3cccc(OC)c3)[C@H]2O)[C@@H](CO)O1`, the composite z-score was -0.403. In the case of `CCc1cc2c(nc1CC)CCN(CCC(C)=NOC[C@@H](O)COCc1ccco1)C2`, the composite z-score is reported as 0.0564. `CCN1C(=O)[C@H]2[C@H]3[C@H](O)[C@H](O)CC(=NOC(C)CN4CCCCc5nc(C)c(C)cc54)[C@@H]3CC[C@H]2C1=O` (some centres not stated) showed a composite z-score of -0.206. Work on `COCCOC(=O)N1C(=O)[C@@]2(c3cc(C#CC4(O)CCCCCC4)ccc31)[C@H](c1ccc(OCCO)cc1)N1[C@H](c3ccccc3)[C@H](c3ccccc3)OC(=O)[C@H]1[C@@H]2C(=O)NC[C@H](O)c1ccccc1` yielded a composite z-score of 0.0678. Compound `CC1CC/C=C\[C@H]2OC34C=CCN(C(C)C)C(=O)[C@H]3N(CCCO)C(=O)[C@@H]4C2C(=O)O1` (some centres not stated) has a composite z-score of -0.268. `CCCNC(=O)OC[C@H]1O[C@H](CCON=CC[C@@H]2C=C[C@H](OC(C)=O)[C@@H](COC(C)=O)O2)C=C[C@@H]1Oc1ccc(OC)cc1` gave a composite z-score of -0.0927. For `Cc1ccc(S[C@]2(C(=O)O)CC(=O)N(Cc3ccccc3)[C@@H]2c2ccc(CO)cc2I)cc1`, the composite z-score was -0.0401. With `CC(=O)C[C@H](O)[C@@H](NC(=O)OC(C)(C)C)C(C)C` the composite z-score was -0.186. With `COC(=O)C1=CCC(c2cccc(Cl)c2)O1` (configuration not stated) the composite z-score was -0.138. For `COCCCNC(=O)[C@@]1(CCS(=O)(=O)c2ccccc2)N=C(c2ccc(OCCCO)cc2)O[C@H]1c1ccccc1`, the composite z-score was 1.45. Compound `O=C(NN=C1C[C@@H](O)[C@@H](O)[C@@H]2[C@@H]3C(=O)N(c4cccc(Oc5ccccc5)c4)C(=O)[C@@H]3CC[C@@H]12)OCc1ccccc1` has a composite z-score of 0.182. In the case of `CCOC(=O)NN=C1C[C@@H](O)[C@@H](O)[C@@H]2[C@@H]3C(=O)N(C[C@@H]4CCCO4)C(=O)[C@@H]3CC[C@@H]12`, the composite z-score is reported as -0.147. In the case of `COC(=O)c1c(CC[C@@H](CO)NC(=O)N[C@H](Cc2ccccc2)Cn2cc(-c3ccccc3N)nn2)oc(C(C)=O)c1C(=O)OC`, the composite z-score is reported as 0.759. For `CC(CCN1CCc2nc(-c3ccccc3)c(-c3ccccc3)cc2C1)=NOC(C)CN1CCCCc2nc(C)c(C)cc21` (configuration not stated), the composite z-score was -0.0421. Compound `CCCNC(=O)[C@@H]1c2ccccc2C(=O)N(Cc2ccccc2Cl)[C@H]1c1ccc(CO)cc1` has a composite z-score of 0.989. `COc1ccc(O[C@H]2C=C[C@@H](c3ccccc3)O[C@@H]2COC(=O)CCC(C)=NOCC[C@@H]2C=C[C@H](OC(C)=O)[C@@H](COC(C)=O)O2)cc1` showed a composite z-score of -0.0184. Compound `CC(C)OC(=O)C=C1C[C@@H](c2ccc(C#N)cc2)O[C@@H](c2ccc(C#N)cc2)O1` has a composite z-score of 0.738. In the case of `CCCC=C(CCC)[C@@H](NC(=O)c1ccc(-c2ccccc2)cc1)c1ccc(C(=O)OC)cc1`, the composite z-score is reported as 0.245. `CCCC[C@@H](O)C1=C(C)C[C@H]2C(=O)N(Cc3ccccc3)C(=O)[C@H]2[C@H]1CO` gave a composite z-score of -0.407. `COCCNC(=O)OCC1CCCC2(CC(OC(=O)NCCc3ccc(F)cc3)CC(CCC(=O)N[C@@H](C)C(=O)OC)O2)O1` (some centres not stated) gave a composite z-score of -0.115. For `C[N+](C)(C)CCCCCCNC(=O)[C@@H]1C[C@@H]2C(=O)N3CCC[C@H]3C(=O)N2[C@@H]1c1cccc(OCCO)c1`, the composite z-score was -0.303. Compound `CC(C)C[C@@H]1NC(=O)[C@H]2C[C@@H](C(=O)O)[C@@H](c3ccc(O)cc3)N2C1=O` has a composite z-score of 0.717. Work on `O=C1O[C@@H](c2ccccc2)[C@@H](c2ccccc2)N2[C@@H](c3ccccc3OCCO)[C@]3(C(=O)Nc4ccc(C#CCCO)cc43)[C@@H](C(=O)O)[C@H]12` yielded a composite z-score of -0.878. `CO[C@H]1COC(=O)[C@H](C)COC(=O)CC=C[C@@H](C)[C@H](OC)COC(=O)CC=C[C@@H]1C` showed a composite z-score of -0.466. For `C=CCC(OC(C)=O)[C@@H]1[C@@H](N(Cc2cc3ccccc3o2)C(=O)Cc2ccc(F)cc2)c2cc(OCCCO)ccc2N1C(=O)Cc1ccc(OC)cc1` (some centres not stated), the composite z-score was -0.361. Compound `CO[C@@H]1COC(=O)[C@H](C)NC(=O)[C@@H](C)COC(=O)CCC[C@H]1C` has a composite z-score of -0.122. `CC(C)(C)OC(=O)CC[C@]1(C(N)=O)COC(c2ccc(OCCCO)cc2)=N1` gave a composite z-score of 1.59.

Reference: PubChem BioAssay
